Screening results from PubChem BioAssay.
Rpn11 block: Rpn11 (human) deubiquitinase inhibition; O00487; human 26S proteasome, Ub4-pepOG fluorescence polarization; 20S core pre-blocked with epoxomicin; inhibition, % at 20 µM; hit rate 0.59% among 360,000; AID 588493;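 active = inhibition at 20 µM, scaled to each plate's controls, above about 33%, limit read from the data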
Target sequence (O00487 whole entry, looked up): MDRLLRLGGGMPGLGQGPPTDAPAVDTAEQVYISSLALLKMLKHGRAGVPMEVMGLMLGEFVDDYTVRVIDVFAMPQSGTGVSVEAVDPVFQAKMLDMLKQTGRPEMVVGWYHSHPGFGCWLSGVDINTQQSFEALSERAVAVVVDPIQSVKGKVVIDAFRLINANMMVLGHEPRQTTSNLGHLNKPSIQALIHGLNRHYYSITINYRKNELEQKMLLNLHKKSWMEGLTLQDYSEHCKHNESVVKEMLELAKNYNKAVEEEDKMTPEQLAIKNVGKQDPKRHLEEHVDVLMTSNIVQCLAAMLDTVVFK
IDE inh: inhibits human insulin-degrading enzyme in HEK cells; FAbetaB cleavage, fluorescence polarization; inhibition, % at 5.59 µM; hit rate 0.41% among 320,000;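 active = percent inhibition above the average of all tested compounds plus 3 SD, set per screening campaign, cut at about 16% in these data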;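 also: IDE supplied by intact live HEK cells; FP after avidin binding of uncleaved biotin substrate so inhibition keeps polarization high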
Rin1 Abl inh: inhibitors of human Rin1-Abl protein interaction; P00519+Q13671; hit rate 0.4% among 360,000; TR-FRET Rin1/Abl binding, biochemical; AID 588664; inhibition, % at 7.35 µM; in the data active = inhibition above about 5%, passing the limit was not always enough
TPT1 inh: inhibitors of Candida albicans tRNA 2'-phosphotransferase TPT1; recombinant caTPT1, FP RNA substrate dephosphorylation; inhibition, % at 5 µM; hit rate 0.81% among 300,000;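 active = inhibition above the mean of all tested compounds plus 3 SD, set per screening campaign, cut at about 24% in these data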
IDE act: activators of human insulin-degrading enzyme in cells; activation, % at 5.96 µM; hit rate 0.073% among 340,000; P14735; HEK cells, FAbeta-B cleavage, fluorescence polarization; 0% vehicle, 100% cell-free pure enzyme wells;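 active = activation above the mean of all tested compounds plus 3 SD, set per screening campaign, cut at about 17% in these data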
Calb FLC: affects C. albicans growth with fluconazole; AID 1979; C. albicans CaCi-2 (fluconazole-resistant clinical isolate) + fluconazole, Alamar Blue growth, 48 h; hit rate 0.57% among 300,000; growth inhibition, % (test concentration not listed);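 active = growth inhibition above about 58% in most replicates, limit read from the data, passing the limit was not always enough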;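 also: all wells also contain fluconazole at 8 µg/ml as a sub-toxic cotreatment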
caTPT1 confirm: TPT1 (C. albicans) inhibition, confirmation; inhibition, % at 5 µM; shares compounds with TPT1 inh; hit rate 74% among 2,400; recombinant caTPT1, fluorescence polarization, RNase T1 coupled; AID 2149;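 active = inhibition above the primary screen limit, the mean inhibition of all tested compounds plus 3 SD, cut at about 25% in these data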
RNase T1 inh: RNase T1 inhibition in TPT1 counter-screen; shares compounds with TPT1 inh; RNase T1 cleavage, fluorescence polarization, 1536-well; inhibition, % at 5 µM; hit rate 83% among 2,400;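 active = inhibition above the solvent-only control well mean plus 3 SD, limit set per screening run, cut at about 23% in these data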;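 also: inhibitors block cleavage so intact labeled substrate keeps polarization high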
Target sequence (P00651 whole entry, looked up): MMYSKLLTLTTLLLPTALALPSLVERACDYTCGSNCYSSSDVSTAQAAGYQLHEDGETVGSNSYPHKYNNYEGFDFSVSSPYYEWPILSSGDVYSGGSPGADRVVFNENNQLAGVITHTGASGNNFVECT
A number is an active result; i = inactive; ? = inconclusive; nt = no result shown. Compounds with a hit are over-represented: about 2.3% of the library has one in this group of screens.

SMILES | Rpn11 block | IDE inh | Rin1 Abl inh | TPT1 inh | IDE act | Calb FLC | caTPT1 confirm | RNase T1 inh
COc1ccc(/C=N/NC(=O)c2ccc(F)cc2)cc1CN1CCc2cc(OC)c(OC)cc2C1C (configuration not stated) | i | i | i | i | i | i | nt | nt
O=C(CCNC(=O)c1ccccc1)N=Nc1c(O)[nH]c2ccccc12 | nt | i | nt | i | nt | i | nt | nt
Cc1ccc(-c2cc(C(=O)O)c3sc(N4CCCCC4)nc3n2)cc1 | i | i | i | 27 | i | i | i | i
CC(/C=N/n1c(-c2n[nH]c3c2CCC3)n[nH]c1=S)=C\c1ccco1 | i | i | i | 32.8 | i | i | i | i
Cc1cc(N2C(=O)C(O)=C(C(=O)c3cc4ccccc4o3)C2c2cccs2)no1 (configuration not stated) | i | i | i | 41 | i | ? | 30 | 39
COc1cccc(OCCCn2ccnc2)c1 | i | i | i | i | i | i | nt | nt
Cc1ccc(C(=O)OCC(=O)NC2CCCC2)cc1 | i | i | i | i | i | i | nt | nt
CC(C)N(Cc1ccccc1)C(=O)COC(=O)C1CCCCC1 | i | i | i | nt | i | nt | nt | nt
NC(=O)c1c(NC(=O)c2ccccc2)sc2c1CCN(Cc1ccccc1)C2 | nt | i | i | 70.7 | i | i | 55.5 | 66.4
N#CC1=C(N)SC(N)=C(C#N)C1c1ccnc2ccccc12 | nt | i | i | 103 | i | i | 74 | 85
CO/N=C/C(=N\Nc1ccccc1)C(=O)c1ccccc1 | i | i | i | i | i | i | nt | nt
NNc1nc2c(-c3ccc(F)cc3)nnn2c2ccccc12 | nt | i | i | 29 | i | i | 81 | 91
Cc1ccc(S(=O)(=O)c2cc(C#N)c(=O)[nH]c2N)cc1 | i | i | i | 33 | i | i | i | 29
CCCCN(C)CC(O)Cn1cc(/C=C/C(=O)c2cccs2)c2ccccc21 (configuration not stated) | nt | i | i | 59.2 | i | i | 60.8 | 68.3
Cc1ccc(S(=O)(=O)N2CCN(C(=O)N3CCOCC3)CC2)cc1C | i | i | i | i | i | i | nt | nt
COc1ccc(/C=N/NC(=O)c2ccc(O)cc2)cc1CN1CCCc2ccccc21 | i | i | i | 31 | i | i | 40 | 54
Cc1cccc(NC(=O)CN2C(=O)N/C(=C/c3cc(C)n(C(C)C)c3C)C2=O)c1 | i | i | i | i | i | i | nt | nt
Cc1ccc(C(=O)N/C(=C/c2ccc(-c3ccc([N+](=O)[O-])cc3)o2)C(=O)NCCCN(C)C)cc1 | i | i | i | 26 | i | i | 24 | 33
Cn1nnc(NC(=S)NC(=O)c2cccc3ccccc23)n1 | i | i | i | i | i | i | nt | nt
O=c1nc(/C=C/c2ccc(-c3ccc(F)cc3)o2)cc(C(F)(F)F)[nH]1 | nt | i | nt | 110 | nt | i | 106 | 106
COC(=O)C1CC(=O)c2ccsc2C1 (configuration not stated) | i | i | i | 64 | i | i | i | i
CNC(=O)c1[nH]cnc1C(=O)Nc1ccccn1 | i | i | i | 94 | i | i | i | i
COc1ccc(CN2CCN(C(=O)c3ccco3)CC2)cc1OCc1ccccc1 | i | i | i | i | i | i | nt | nt
CCC(=O)c1ccc(OCC(O)CNCCc2ccc(Cl)cc2)cc1 (configuration not stated) | i | i | i | i | i | i | nt | nt
CCOC(=O)C1Nc2ccc(C)cc2C2C=CCC12 (configuration not stated) | i | i | i | i | i | i | nt | nt
SMILES | Rpn11 block | IDE inh | Rin1 Abl inh | TPT1 inh | IDE act | Calb FLC | caTPT1 confirm | RNase T1 inh
O=C(Cn1c2[n+](c3ccc(C(F)(F)F)cc31)CCCCC2)Nc1ccccc1 | i | i | i | i | i | i | nt | nt
c1ccc(-c2ccccc2OCCCCN2CCCCC2)cc1 | i | i | i | 51.5 | i | i | i | i
NC(=O)c1c(NC(=O)c2c(F)cccc2F)sc2c1CCN(Cc1ccccc1)C2 | i | i | i | 36.4 | i | i | i | 23.2
Cc1ccc(NC(=O)N/C=C/c2ccco2)cc1C | nt | i | i | 24.2 | i | i | 60.9 | 72.8
CN(CCCC1CCCC1)C(=O)CCc1nnc(-c2ccccc2)o1 | i | i | i | i | i | i | nt | nt
CCCN(CCC)c1ccc(/C=C/c2ccc3cc(OCC)ccc3n2)cc1 | nt | i | i | 57.3 | i | nt | 92.6 | 97.4
O=C(O)c1cccc(-c2ccc(/C=c3/sc4nc5ccccc5n4c3=O)o2)c1 | nt | i | i | 97 | i | i | 118 | 121
CN(Cc1ccc(Cl)cc1Cl)C(=O)C1CC(=O)N(Cc2ccco2)C1 (configuration not stated) | i | nt | i | nt | nt | nt | nt | nt
C[C@@H]1CN([C@@H](C)CO)C(=O)CCCn2cc(nn2)CO[C@H]1CN(C)C(=O)c1cc(-c2ccccc2)on1 | i | nt | i | nt | nt | nt | nt | nt
COc1ccc(-c2ccc3c(N)c(C(=O)NC(C)C)sc3n2)cc1OC | i | i | i | i | nt | i | nt | nt
CCC(=O)Nc1sc2c(c1C(N)=O)CCN(Cc1ccccc1)C2 | i | i | i | i | i | i | nt | nt
Oc1c(C=Nc2ccccc2)sc2ccccc12 | nt | i | i | 100 | i | i | 127 | 130
C/C(N)=C(/C#N)C(=O)CSc1nnc(-c2ccccc2)n1C | i | i | i | i | i | i | nt | nt
CC1CCCN(S(=O)(=O)c2ccc(Cl)s2)C1 (configuration not stated) | i | i | i | i | i | i | nt | nt
CN1CCc2c(sc(NC(=O)c3ccc4ccccc4c3)c2C(N)=O)C1 | nt | i | i | 33.5 | i | nt | 24.9 | 33.7
CCN(CC)c1ccc(C(=C2C=CC(=[N+](CC)CC)C=C2)c2ccccc2)cc1 | i | nt | i | nt | i | nt | nt | nt
COc1ccccc1N/C=C/c1onc(C)c1[N+](=O)[O-] | i | i | i | 112.5 | i | i | 96.5 | 105.0
COc1ccc(C(=O)c2sc3nc(-c4ccccc4)ccc3c2N)cc1OC | i | i | i | 90.8 | i | i | 87.9 | 93.8
COC(=O)c1sc2nc(CSc3nc4ccc(C)cc4[nH]3)[nH]c(=O)c2c1C | nt | i | i | 38 | i | i | 33 | 45
CC(=C\c1ccco1)/C=C1/SC(=S)N(CC(=O)O)C1=O | i | i | i | i | i | i | nt | nt
O=C(O)C1Nc2c(Cl)cc(Cl)cc2C2C=CCC12 (configuration not stated) | nt | i | i | 33.2 | i | i | i | i
O=C(O)c1cc(Cl)ccc1-c1ccc(/C=C/c2cc(C(F)(F)F)[nH]c(=O)n2)o1 | nt | i | i | 62 | i | i | 85 | 91
O=[N+]([O-])c1ccc(-c2ccc(/C=N/Nc3nc(N4CCCC4)nc(N4CCCC4)n3)o2)cc1 | nt | i | i | 29 | i | i | 43 | 59
CCCCCCOC(=O)c1ccc(N)cc1 | i | i | i | i | i | i | nt | nt
O=C(COc1ccc2c(c1)OCO2)Nc1nncs1 | i | i | i | i | i | i | nt | nt
COc1ccc2nc(Nc3nc(CSc4nc5ccccc5[nH]4)cc(=O)[nH]3)nc(C)c2c1 | i | i | i | i | i | ? | nt | nt
